A549 tox = Nrf2 qHTS screen for inhibitors: counterscreen for cytotoxicity; Potency, µM (series often up to 46 µM), for inactives: top-dose activity change, negative = cytotoxicity, usual class: inhibitors; actives 0.16% (n = 390,000); A549 ARE-Fluc cells, CellTiter-Fluor viability, 18-24 h; AID 504648, 2011; also: % is scaled to controls: 0 for no effect and ±100 for the full control effect
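Cytotoxicity counterscreen: CellTiter-Fluor fluorescence was measured in A549 ARE_Fluc cells after 18-24 h of compound exposure in a concentration series. The subsequent BugLite luminescent read reports ARE-luciferase activity.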
TGFb SMAD3 inh = qHTS for Inhibitors of TGF-b; HepG2 CAGA-GFP TGF-b/SMAD3 reporter, GFP fluorescence, 18 h; TGF-beta stimulated, 500 pg/mL final; AID 588855, 2011; Potency, µM (titrated, usually from 46.1 µM), for inactives: at the top dose activity, negative = inhibition, hits mostly inhibitors; actives 1.2% (n = 410,000); also: % is scaled to controls: 0 for no effect and ±100 for the full control effect; nearly all actives have a fitted effect of over 65% in size
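GFP signal (ex488/em500-530) from TGF-beta-stimulated HEPG2 CAGA-GFP cells, 500 pg/mL final, 18 h at 37 degrees C in DMEM plus 1% FBS, normalized to unstimulated and DMSO-stimulated controls.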
HepG2 tox = qHTS for Inhibitors of TGF-b: Cytotox Counterscreen; HepG2 CAGA-GFP viability, ATP luminescence, 18 h; actives 0.76% (n = 410,000); Potency, µM (top dose mostly 46.1 µM), for inactives: top-dose activity change, negative = cytotoxicity, usual class: cytotoxic
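HepG2 CAGA-GFP cells (1000/well, DMEM with 1% FBS) received compound, then TGF-beta at 500 pg/mL final, and were incubated 18 hours at 37 degrees C. Viability was read by CellTiter-Glo luminescence. Media-only wells were set as complete cell-killing and DMSO as no toxicity.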
ATXN2 expr inh = Primary qHTS for Inhibitors of ATXN expression. actives 0.72% (n = 360,000). Potency, µM (titrated, usually from 57 µM), for the others: at the top dose activity change, negative = inhibition, hits mostly inhibitors. HEK-293 ATXN2-luciferase reporter, luminescence, 24 h; also: % is scaled to controls: 0 for no effect and ±100 for the full control effect; nearly all actives have a fitted effect of over 55% in size
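qHTS (up to 57 uM final) was run with 24 h compound exposure of reporter cells at 37 °C. Each well was multiplexed: SteadyGlo luminescence measured ATXN2-luciferase expression after a fluorogenic Gly-Phe-AFC viability readout (25 uM final).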
Nrf2 inh = Nrf2 qHTS screen for inhibitors; A549 ARE-Fluc reporter, luciferase luminescence, 18-24 h; Potency, µM (highest dose often 46 µM), inactives show top-dose activity change, negative = inhibition, most hits filed as inhibitors; actives 2.1% (n = 360,000); also: % is scaled to controls: 0 for no effect and ±100 for the full control effect; nearly all actives have a fitted effect of over 60% in size
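Nrf2 activity is the BugLite luminescence, read 15 min after reagent at room temperature, following CellTiter-Fluor cytotoxicity readout (30 min, 37C). Compound titrations were applied for 18-24 h to 5000 A549 ARE_Fluc cells/well in 5% FBS OPTI-MEM.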
S2 tox = Viability Counterscreen for Primary qHTS for Inhibitors of ATXN expression. S2 cells (HEK-293 line with an ATXN2-luciferase reporter) viability, CellTiter-Fluor protease fluorescence, 24 h. Potency, µM (top dose mostly 56.7 µM), hits mostly cytotoxic. actives 0.49% (n = 400,000); also: nearly all actives have a fitted effect of over 40% in size
Numbers without * were called inactive; i = inactive; ? = inconclusive; . = not tested or not shown; ! = not active in a repeat. A selection: hits, their analogues and other compounds. The true share with any hit is near 3.8%. Calls follow the shape of the dose curve; as a rule, active = well fitted curve in the direction sought with a large enough effect; inconclusive = small, poorly fitted or top-dose-only effect, or another doubt; inactive = no such curve, though single readings can be large; an effect the other way counts as inactive or inconclusive. Potency is read from the fitted curve at half-maximal effect.

SMILES | A549 tox | TGFb SMAD3 inh | HepG2 tox | ATXN2 expr inh | Nrf2 inh | S2 tox
CCN(CC)C(=O)[C@H]1CC(CC(=O)NCCN2CCOCC2)C(=O)N2CCc3c([nH]c4ccccc34)[C@]12C (stereo partly specified) | 3% | 2% | 9% | 1% | -3% | i
Nc1nc(SCC(=O)O)c2[nH]cnc2n1 | -2% | -1% | -1% | . | -1% | .
CC(C)c1ccc(NC(=O)C2C3C=CC4(O3)C2C(=O)N(CCCN2CCOCC2)C4C(=O)NC2CCCCC2)cc1 (stereo unspecified) | 1% | 17% | -13% | -21% | -2% | i
COc1nccnc1NS(=O)(=O)c1ccc(NC(=O)c2cccc(C)c2)cc1 | 1% | 1% | -2% | 2% | -26% | i
CCCCCOc1ccc(/C(C)=N/NC2=NCCN2)cc1 | 9% | ? | -104% | ? | 6% | i
O=C(CCCl)Nc1nc2c(s1)CCc1ccccc1-2 | -3% | ? | 10µM* | ? | -13% | ?
CCOc1ccccc1-n1nnc(-c2nsc(NC(=O)c3ccc(C)cc3)n2)c1C | 0% | ? | -42% | . | ? | .
CCC1Sc2ccc(S(=O)(=O)CCC(=O)Nc3ccc(OC(F)(F)F)cc3)cc2NC1=O (stereo unspecified) | -11% | ? | 10µM* | . | ? | ?
NCCc1c(-c2ccccc2)n(-c2ccccc2)c2ccccc12 | 1% | ? | 20µM* | 28µM* | ? | ?
Oc1ccc(C[C@H]2CN([C@@H](Cc3ccccc3)CN3CCC[C@@H]3CN3C(=S)NC[C@@H]3Cc3ccccc3)C(=S)N2CC2CCCCC2)cc1 | . | 13µM* | -33% | 0% | . | ?
Cc1nc2ccc(NS(=O)(=O)c3ccccc3F)cc2s1 | 0% | ? | -9% | . | ? | i
Cc1ccccc1OCCn1cc(/C(N)=N/O)c2ccccc21 | -23% | ? | -30% | -21% | 23µM* | i
O=C1CN(C(=O)CSc2nc(-c3ccc(Cl)cc3)cs2)c2ccccc2N1 | 1% | ? | -55% | . | 23µM* | i
Cc1nc(-c2cccc(NC(=O)c3ccc(-n4nccc4C)cc3)c2)cs1 | -10% | ? | -30% | ? | 16µM* | ?
C[C@@H]1CN([C@@H](C)CO)C(=O)c2cc(NC(=O)CCC(F)(F)F)ccc2O[C@H]1CN(C)Cc1ccc(Cl)c(Cl)c1 | ? | 13µM* | -85% | ? | ? | ?
CN(C)S(=O)(=O)Oc1ccc(C(=O)Nc2cccc(Cl)c2)cc1 | -3% | -8% | -18% | 31% | ? | i
CCc1ccc(N(CC(=O)NC(C)(C)C)C(=O)CCC(=O)Nc2ccccn2)cc1 | -9% | 2% | 8% | 0% | -6% | i
Cc1ccc(-n2c(SCC(=O)Nc3cccc(S(N)(=O)=O)c3)nc3ccccc32)cc1 | ? | ? | -24% | -35% | 21µM* | i
CC[N+](C)(C)CC/C=C1/c2ccccc2Sc2ccc(Cl)cc21 | -4% | 8% | 15% | -22% | -2% | i
CCCNC(=O)Cn1c(=O)c2cccn2c2cccnc21 | 5% | 0% | -5% | . | 30% | .
CCOc1ccccc1CNC(=O)c1ccc(NC(=O)C2=C(C)OCCS2)cc1 | -7% | 7% | 3% | 2% | ? | i
CCCC1([C@H](O)C/C=C/[C@H]2[C@H](O)CC(=O)[C@@H]2CCCCCCC(=O)OC)CCC1 | . | . | . | . | . | 35µM*
COCCCNC(=S)N/N=C/c1ccccc1O | 19% | 1.8µM* | -57% | . | 15% | ?
C[C@@H]1NC(=O)[C@@H](N)CNC(=O)[C@H](C2CCNC(N)=N2)NC(=O)/C(=C/NC(N)=O)NC(=O)[C@H](CNC(=O)C[C@@H](N)CCCN)NC1=O (stereo partly specified) | . | . | . | . | . | i
Oc1ccc(-c2nnc(SCC3CCCCC3)o2)cc1 | -10% | -29% | 11µM* | 43% | 27% | ?
SMILES | A549 tox | TGFb SMAD3 inh | HepG2 tox | ATXN2 expr inh | Nrf2 inh | S2 tox
COc1ccc(-n2nnnc2S(=O)(=O)CC(=O)N2CCCCC2)cc1 | ? | ? | 13µM* | 13µM* | 26µM* | 10µM*
COc1cc(NCc2ccc3nc(N)nc(N)c3c2C)cc(OC)c1OC | . | . | . | 3.5µM*! | . | ?
CCCCNc1nc2c(c(=O)n(C)c(=O)n2C)n1CCC | 0% | -22% | -17% | -6% | -5% | i
COc1ccc(CN2C[C@@H](CO)O[C@@H](n3cnc4c(NCc5ccco5)ncnc43)C2)cc1 | . | 22% | -24% | -12% | . | i
O=C(NCCc1ccccc1)C(c1cccs1)N(C(=O)CCl)c1ccc(Cl)cc1 (stereo unspecified) | -3% | 11µM* | 10µM* | 4.5µM* | -17% | 5µM*
Cc1ccc(-n2nc3c(=O)n(C(C)C(=O)O)nc(C)c3c2C)cc1 (stereo unspecified) | 2% | . | 0% | . | 10% | .
CC(=O)c1ccc(OCCCC(=O)N2CCN(S(=O)(=O)c3cc(C)ccc3C)CC2)cc1 | 1% | 6% | -10% | 0% | ? | i
COc1ccccc1/C=C/C(=O)N1CCN(S(=O)(=O)c2cc(C)ccc2C)CC1 | -2% | -25% | -18% | . | 16µM* | ?
O=C(Nc1ccc(F)c(Cl)c1)C1CCCC1 | 4% | 0% | 10µM* | -27% | 6% | i

Source: PubChem BioAssay
